Test results published in paper PMC7862700, “An all-to-all approach to the identification of sequence-specific readers for epigenetic DNA modifications on cytosine”.

What was measured:
Test in all cases: DAPPL (digital affinity profiling via proximity ligation, sequencing); 10 mM Tris-HCl pH 7.5, 50 mM NaCl, 1 mM DTT, 4% glycerol, room temperature, 30 min; GST-TFs on glutathione beads, 16-mer random dsDNA library, 0.1% formaldehyde crosslink after washing; high values mean tight binding
Conditions in all cases: protein: recombinant; tags: N-terminal GST; dsDNA, one strand shown
FLI1 = target: T1, FLI1 (Homo sapiens, UniProt Q01543 1-452)
T1 sequence: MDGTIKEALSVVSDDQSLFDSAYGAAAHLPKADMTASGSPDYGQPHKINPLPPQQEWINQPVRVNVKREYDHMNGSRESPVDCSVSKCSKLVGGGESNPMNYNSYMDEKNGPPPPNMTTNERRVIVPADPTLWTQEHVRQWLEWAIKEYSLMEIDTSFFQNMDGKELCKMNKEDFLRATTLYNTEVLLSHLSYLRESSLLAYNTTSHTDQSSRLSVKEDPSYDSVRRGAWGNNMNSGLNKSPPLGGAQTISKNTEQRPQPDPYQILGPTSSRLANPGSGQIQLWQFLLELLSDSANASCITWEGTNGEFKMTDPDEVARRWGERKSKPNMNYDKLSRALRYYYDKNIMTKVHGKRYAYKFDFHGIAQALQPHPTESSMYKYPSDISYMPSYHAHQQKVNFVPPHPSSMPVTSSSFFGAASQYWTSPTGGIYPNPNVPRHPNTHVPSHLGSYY
Method in brief: (§1)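 Sequencing on an Illumina NextSeq500 followed washing, crosslinking with 0.1% formaldehyde, proximity ligation (BsaI/T4 ligase, 1 h, 37 °C) and PCR amplification of pools that had been incubated for 30 min at room temperature with 200 nmole of a random double-stranded 16-mer DNA library in Tris/NaCl/DTT/glycerol buffer. Each pool held DNA-barcoded human transcription factors, expressed in yeast as GST fusions and captured on glutathione beads, plus a tag-only sample. Binding signal is a hexamer's read frequency for a factor divided by its frequency in the tag-only sample.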

ELK1 = target: T2, ELK1 (Homo sapiens, UniProt P19419 1-428)
T2 sequence: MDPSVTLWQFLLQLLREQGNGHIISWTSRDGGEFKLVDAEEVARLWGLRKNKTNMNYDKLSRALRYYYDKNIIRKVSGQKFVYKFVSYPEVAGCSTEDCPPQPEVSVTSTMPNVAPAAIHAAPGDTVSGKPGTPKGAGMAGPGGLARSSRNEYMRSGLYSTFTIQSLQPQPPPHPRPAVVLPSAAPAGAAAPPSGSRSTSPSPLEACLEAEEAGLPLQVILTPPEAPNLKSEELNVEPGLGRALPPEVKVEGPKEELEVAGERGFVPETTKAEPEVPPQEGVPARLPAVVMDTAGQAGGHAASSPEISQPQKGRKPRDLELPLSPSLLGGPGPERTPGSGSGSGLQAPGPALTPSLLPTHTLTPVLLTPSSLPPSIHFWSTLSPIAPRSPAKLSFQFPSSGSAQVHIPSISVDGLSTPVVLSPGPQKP
Method in brief: as §1

GABPA = target: T3, GABPA (Homo sapiens, UniProt Q06546 1-454)
T3 sequence: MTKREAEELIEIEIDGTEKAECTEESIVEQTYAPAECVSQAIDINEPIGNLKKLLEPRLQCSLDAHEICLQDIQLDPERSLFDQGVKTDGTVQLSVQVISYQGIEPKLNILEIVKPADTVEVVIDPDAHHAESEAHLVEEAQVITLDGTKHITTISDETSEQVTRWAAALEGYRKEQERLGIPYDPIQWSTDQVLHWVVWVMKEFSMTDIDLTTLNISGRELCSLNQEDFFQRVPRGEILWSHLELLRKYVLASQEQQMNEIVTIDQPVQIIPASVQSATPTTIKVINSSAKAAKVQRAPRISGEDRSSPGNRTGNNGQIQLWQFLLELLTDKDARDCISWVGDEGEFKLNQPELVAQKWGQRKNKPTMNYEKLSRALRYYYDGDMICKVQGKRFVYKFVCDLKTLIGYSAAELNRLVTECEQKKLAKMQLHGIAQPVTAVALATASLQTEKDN
Method in brief: as §1

ERG = target: T4, ERG (Homo sapiens, UniProt P11308 1-479)
T4 sequence: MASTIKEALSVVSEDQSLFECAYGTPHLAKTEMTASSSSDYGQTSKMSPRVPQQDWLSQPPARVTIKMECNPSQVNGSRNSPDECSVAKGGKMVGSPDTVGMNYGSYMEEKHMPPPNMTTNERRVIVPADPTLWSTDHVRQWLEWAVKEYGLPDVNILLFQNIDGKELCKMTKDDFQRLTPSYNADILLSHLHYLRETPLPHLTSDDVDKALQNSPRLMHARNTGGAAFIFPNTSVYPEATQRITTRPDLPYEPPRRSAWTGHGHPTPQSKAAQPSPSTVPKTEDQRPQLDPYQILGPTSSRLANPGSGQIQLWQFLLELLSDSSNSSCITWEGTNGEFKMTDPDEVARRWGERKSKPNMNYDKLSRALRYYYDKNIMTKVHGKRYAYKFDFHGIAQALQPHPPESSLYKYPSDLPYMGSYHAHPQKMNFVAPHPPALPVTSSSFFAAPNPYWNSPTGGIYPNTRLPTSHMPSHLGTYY
Method in brief: as §1

ELF1 = ELF1 (Homo sapiens, UniProt P32519 1-619)
ELF1, sequence (P32519 whole entry): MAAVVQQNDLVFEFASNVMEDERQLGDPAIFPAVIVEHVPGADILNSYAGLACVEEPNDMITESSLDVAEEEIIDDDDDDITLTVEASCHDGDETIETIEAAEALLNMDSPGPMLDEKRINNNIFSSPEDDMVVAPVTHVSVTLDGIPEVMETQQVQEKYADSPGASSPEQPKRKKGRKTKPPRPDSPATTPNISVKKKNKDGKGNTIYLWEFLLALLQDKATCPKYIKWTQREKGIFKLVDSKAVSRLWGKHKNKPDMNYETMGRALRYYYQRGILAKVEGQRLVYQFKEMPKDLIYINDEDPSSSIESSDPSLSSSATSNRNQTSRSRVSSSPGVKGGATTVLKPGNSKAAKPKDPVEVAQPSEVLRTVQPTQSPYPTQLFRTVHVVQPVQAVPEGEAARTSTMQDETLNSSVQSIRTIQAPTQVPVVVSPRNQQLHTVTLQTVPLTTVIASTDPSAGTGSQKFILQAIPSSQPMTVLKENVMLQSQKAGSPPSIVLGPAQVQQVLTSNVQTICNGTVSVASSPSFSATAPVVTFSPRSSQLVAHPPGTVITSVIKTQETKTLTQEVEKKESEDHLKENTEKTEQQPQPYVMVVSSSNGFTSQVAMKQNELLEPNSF
Method in brief: as §1

EHF = target: T5, EHF (Homo sapiens, UniProt Q9NZC4 1-300)
T5 sequence: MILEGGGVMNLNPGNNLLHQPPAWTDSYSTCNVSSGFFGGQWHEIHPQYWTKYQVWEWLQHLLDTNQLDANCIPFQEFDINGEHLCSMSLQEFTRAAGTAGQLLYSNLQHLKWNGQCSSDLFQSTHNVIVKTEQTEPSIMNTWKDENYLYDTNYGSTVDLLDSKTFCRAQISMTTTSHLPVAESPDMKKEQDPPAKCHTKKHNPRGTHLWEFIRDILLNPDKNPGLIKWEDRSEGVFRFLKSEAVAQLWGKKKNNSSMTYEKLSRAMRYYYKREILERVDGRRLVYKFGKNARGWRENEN
Method in brief: as §1

SPI1 = SPI1 (Homo sapiens, UniProt P17947 1-270)
Method in brief: as §1

SPIB = SPIB (Homo sapiens, UniProt Q01892 1-262)
SPIB, sequence (Q01892 whole entry): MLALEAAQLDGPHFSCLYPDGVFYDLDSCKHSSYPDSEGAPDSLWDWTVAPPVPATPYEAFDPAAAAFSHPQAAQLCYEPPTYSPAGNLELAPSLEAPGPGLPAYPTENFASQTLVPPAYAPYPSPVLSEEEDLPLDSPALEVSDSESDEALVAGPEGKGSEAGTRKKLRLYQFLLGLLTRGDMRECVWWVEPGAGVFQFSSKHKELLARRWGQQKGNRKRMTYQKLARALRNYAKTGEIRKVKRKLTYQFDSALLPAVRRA
Method in brief: as §1

ELK3 = target: T6, ELK3 (Homo sapiens, UniProt P41970 1-407)
T6 sequence: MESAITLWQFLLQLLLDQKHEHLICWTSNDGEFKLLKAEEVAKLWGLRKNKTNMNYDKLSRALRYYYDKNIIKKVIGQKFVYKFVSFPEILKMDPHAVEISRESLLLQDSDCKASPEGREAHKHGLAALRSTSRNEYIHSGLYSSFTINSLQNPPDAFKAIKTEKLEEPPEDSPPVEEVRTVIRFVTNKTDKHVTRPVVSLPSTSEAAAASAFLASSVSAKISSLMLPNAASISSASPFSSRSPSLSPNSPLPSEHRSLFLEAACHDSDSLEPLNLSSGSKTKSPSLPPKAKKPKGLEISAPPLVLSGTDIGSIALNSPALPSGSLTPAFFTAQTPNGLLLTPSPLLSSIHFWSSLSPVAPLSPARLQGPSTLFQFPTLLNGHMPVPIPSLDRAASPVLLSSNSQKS
Method in brief: as §1

CATCTA
binding signal (FLI1): 1.22 fold enrichment (6-mer frequency, TF over GST control)
binding signal (ELK1): 1.3 fold enrichment (6-mer frequency, TF over GST control)
binding signal (GABPA): 1.25 fold enrichment (6-mer frequency, TF over GST control)
binding signal (ERG): 1.11 fold enrichment (6-mer frequency, TF over GST control)
binding signal (ELF1): 1.25 fold enrichment (6-mer frequency, TF over GST control)
binding signal (EHF): 1.18 fold enrichment (6-mer frequency, TF over GST control)
binding signal (SPI1): 1.16 fold enrichment (6-mer frequency, TF over GST control)
binding signal (SPIB): 1.17 fold enrichment (6-mer frequency, TF over GST control)
binding signal (ELK3): 1.13 fold enrichment (6-mer frequency, TF over GST control)
